In PubChem BioAssay AID651919 (Sanford-Burnham Center for Chemical Genomics, 2012):
Values joined by “and” are separate entries in the source; they are usually repeats but may differ in a detail not shown here. Equal values may be shown once.

These compounds were tested against C-X-C chemokine receptor type 5 (Homo sapiens) (UniProt P32302) (assay: antagonism of CXCR6 versus CXCR5 signaling – cell-based, CHO-K1 PathHunter beta-arrestin, luminescence, set 4, selectivity assay for CXCR6 antagonist project, profiling panel (AID 651919)). Details: run 1, at 79 µM (top of the series).

**Q.** With COc1cccc(C(=O)NC2CC3CCCC(C2)N3CC(=O)Nc2ccccc2)c1 (centres undefined) as the compound, how does the inhibition read?
**A.** 10.5%

**Q.** How did the inhibition turn out when O=C(CN1C2CCCC1CC(NC(=O)c1ccc3c(c1)OCO3)C2)Nc1ccc(F)cc1 (centres undefined) was run?
**A.** 6.87%

**Q.** With COc1cc(C(=O)NC2CC3CCCC(C2)N3CC(=O)Nc2ccc(F)cc2)cc(OC)c1OC (centres undefined) as the compound, how does the inhibition read?
**A.** 1.06%

**Q.** COc1ccc(NC(=O)CN2C3CCCC2CC(NC(=O)c2ccc(OC)cc2)C3)cc1 (centres undefined) was tested. Which inhibition did it give?
**A.** -6.48%

**Q.** How did the inhibition turn out when O=C(CN1C2CCCC1CC(NC(=O)c1ccccc1)C2)Nc1ccccc1 (centres undefined) was run?
**A.** 8.48%

**Q.** COc1cccc(C(=O)NC2CC3CCCC(C2)N3CC(=O)Nc2ccc(Cl)cc2)c1 (centres undefined) was tested. Which inhibition did it give?
**A.** -2.39%

**Q.** COc1cc(OC)cc(C(=O)NC2CC3CCCC(C2)N3CC(=O)Nc2ccccc2)c1 (centres undefined) was tested. Which inhibition did it give?
**A.** 37.4%

**Q.** How did the inhibition turn out when Cc1ccc(NC(=O)CN2C3CCCC2CC(NC(=O)c2ccc4c(c2)OCO4)C3)cc1 (centres undefined) was run?
**A.** 42%

**Q.** With COc1cccc(C(=O)NC2CC3CCCC(C2)N3CC(=O)Nc2ccc(C)cc2)c1 (centres undefined) as the compound, how does the inhibition read?
**A.** 44.1%

**Q.** Which inhibition does the source give for COc1cccc(C(=O)NC2CC3CCCC(C2)N3CC(=O)Nc2ccc(F)cc2)c1 (centres undefined) here?
**A.** -4.11%

**Q.** With COc1cc(OC)cc(C(=O)NC2CC3CCCC(C2)N3CC(=O)Nc2ccc(F)cc2)c1 (centres undefined) as the compound, how does the inhibition read?
**A.** 32.4%

**Q.** With O=C(CN1C2CCCC1CC(NC(=O)c1ccc3c(c1)OCO3)C2)Nc1ccc(Cl)cc1 (centres undefined) as the compound, how does the inhibition read?
**A.** 44.8%

**Q.** Which inhibition does the source give for COc1cc(C(=O)NC2CC3CCCC(C2)N3CC(=O)Nc2ccc(C)cc2)cc(OC)c1OC (centres undefined) here?
**A.** 2.28%

**Q.** Which inhibition does the source give for COc1ccc(C(=O)NC2CC3CCCC(C2)N3CC(=O)Nc2ccccc2)cc1 (centres undefined) here?
**A.** 3.68%

**Q.** For COc1ccc(CN2C3CCCC2CC(NC(=O)c2cc(OC)c(OC)c(OC)c2)C3)cc1 (centres undefined), which inhibition is on record?
**A.** 37%

**Q.** With COc1ccc(NC(=O)CN2C3CCCC2CC(NC(=O)c2cc(OC)c(OC)c(OC)c2)C3)cc1 (centres undefined) as the compound, how does the inhibition read?
**A.** -6.42%

**Q.** Which inhibition does the source give for COc1cc(OC)cc(C(=O)NC2CC3CCCC(C2)N3CC(=O)Nc2ccc(Cl)cc2)c1 (centres undefined) here?
**A.** 22.6%

**Q.** Which inhibition does the source give for COc1ccc(C(=O)NC2CC3CCCC(C2)N3CC(=O)Nc2ccc(C)cc2)cc1OC (centres undefined) here?
**A.** 22.7%

**Q.** How did the inhibition turn out when COc1cc(C(=O)NC2CC3CCCC(C2)N3CC(=O)Nc2ccccc2Cl)cc(OC)c1OC (centres undefined) was run?
**A.** 29.2% and 16%

**Q.** With COc1ccccc1NC(=O)CN1C2CCCC1CC(NC(=O)c1cc(OC)c(OC)c(OC)c1)C2 (centres undefined) as the compound, how does the inhibition read?
**A.** 10.1%

**Q.** With COc1ccc(C(=O)NC2CC3CCCC(C2)N3CC(=O)Nc2ccc(Cl)cc2)cc1 (centres undefined) as the compound, how does the inhibition read?
**A.** 34.5%

**Q.** How did the inhibition turn out when COc1ccc(C(=O)NC2CC3CCCC(C2)N3CC(=O)Nc2ccc(C)cc2)cc1 (centres undefined) was run?
**A.** 22.2%

**Q.** With COc1ccc(NC(=O)CN2C3CCCC2CC(NC(=O)c2ccc(OC)c(OC)c2)C3)cc1 (centres undefined) as the compound, how does the inhibition read?
**A.** -3.99%

**Q.** With COc1ccc(C(=O)NC2CC3CCCC(C2)N3CC(=O)Nc2ccc(F)cc2)cc1 (centres undefined) as the compound, how does the inhibition read?
**A.** -9.29%

**Q.** With COc1cc(C(=O)NC2CC3CCCC(C2)N3CC(=O)Nc2ccc(Cl)cc2)cc(OC)c1OC (centres undefined) as the compound, how does the inhibition read?
**A.** -11.9%

**Q.** Which inhibition does the source give for COc1cc(OC)cc(C(=O)NC2CC3CCCC(C2)N3CC(=O)Nc2ccc(C)cc2)c1 (centres undefined) here?
**A.** 8.41%

**Q.** How did the inhibition turn out when COc1ccc(NC(=O)CN2C3CCCC2CC(NC(=O)c2cccc(OC)c2)C3)cc1 (centres undefined) was run?
**A.** 8.8%

**Q.** How did the inhibition turn out when COc1ccc(NC(=O)CN2C3CCCC2CC(NC(=O)c2cc(OC)cc(OC)c2)C3)cc1 (centres undefined) was run?
**A.** 22.9%

**Q.** O=C(CN1C2CCCC1CC(NC(=O)c1ccc3c(c1)OCO3)C2)Nc1ccccc1 (centres undefined) was tested. Which inhibition did it give?
**A.** 27.8%

**Q.** For COc1ccc(C(=O)NC2CC3CCCC(C2)N3CC(=O)Nc2ccc(Cl)cc2)cc1OC (centres undefined), which inhibition is on record?
**A.** 0.551%

**Q.** For COc1ccc(C(=O)NC2CC3CCCC(C2)N3CC(=O)Nc2ccccc2)cc1OC (centres undefined), which inhibition is on record?
**A.** 16.5%

**Q.** COc1ccc(NC(=O)CN2C3CCCC2CC(NC(=O)c2ccc4c(c2)OCO4)C3)cc1 (centres undefined) was tested. Which inhibition did it give?
**A.** 21%

**Q.** With COc1ccc(C(=O)NC2CC3CCCC(C2)N3CC(=O)Nc2ccc(F)cc2)cc1OC (centres undefined) as the compound, how does the inhibition read?
**A.** 1.06%

**Q.** COc1cc(C(=O)NC2CC3CCCC(C2)N3CC(=O)Nc2ccccc2)cc(OC)c1OC (centres undefined) was tested. Which inhibition did it give?
**A.** 8.6% and 15.6%
